Assay results from PubChem BioAssay (EPA / NIEHS).
The source made the active and inactive calls. The calls were made as follows: active = hit-call score of the fitted dose curve at least 0.9, where 1 is the maximum; inactive = score below 0.9.

Assays:
[1] = read-out: Transforming growth factor beta 1 (TGFb1), TGFB1 (gene 7040); assay: BSK_KF3CT_TGFb1: BioMAP Diversity Plus: KF3CT Assay for Transforming growth factor beta 1 (TGFb1) Biomarker Activity (AID 2283072); settings: primary human keratinocytes with fibroblasts; actives raise or lower the signal
Summary of the method: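 Primary human skin cells (keratinocytes, foreskin fibroblasts) were co-cultured, exposed to test chemical and sampled at 24 h. TGF-b1 levels were measured by ELISA and fitted bidirectionally relative to DMSO.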

[2] = read-out: C-C motif chemokine 2 (Homo sapiens) (UniProt P13500); assay: BSK_KF3CT_MCP1: BioMAP Diversity Plus: KF3CT Assay for Monocyte Chemoattractant Protein 1 (MCP1/CCL2) Biomarker Activity (AID 2283073); settings: primary human keratinocytes with fibroblasts; actives raise or lower the signal
Summary of the method: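 Human keratinocyte plus foreskin fibroblast primary co-culture exposed to chemical for 24 h. MCP-1 levels measured by ELISA. Bidirectional curve fitting relative to DMSO negative control as baseline.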

[3] = read-out: Matrix Metallopeptidase 9 (MMP9), MMP9 (gene 4318); assay: BSK_KF3CT_MMP9: BioMAP Diversity Plus: KF3CT Assay for Matrix Metallopeptidase 9 (MMP9) Biomarker Activity (AID 2283074); settings: primary human keratinocytes with fibroblasts; actives raise or lower the signal
Summary of the method: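 Keratinocyte plus foreskin fibroblast human primary skin co-culture was dosed with chemical and MMP-9 was quantified by ELISA 24 h later. Bidirectional curve fitting used DMSO as negative control and activity baseline.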

[4] = read-out: urokinase plasminogen activator (uPA), PLAU (gene 5328); assay: BSK_KF3CT_uPA: BioMAP Diversity Plus: KF3CT Assay for urokinase plasminogen activator (uPA) Biomarker Activity (AID 2283075); settings: primary human keratinocytes with fibroblasts; actives raise or lower the signal
Summary of the method: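 Human keratinocyte plus foreskin fibroblast primary co-culture exposed to chemical for 24 h. uPA levels were quantified by ELISA, and activity was fitted bidirectionally against a DMSO negative-control baseline.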

[5] = read-out: E-selectin (Homo sapiens) (UniProt P16581); assay: BSK_LPS_Eselectin: BioMAP Diversity Plus: LPS Assay for Eselectin Biomarker Activity (AID 2283077); settings: primary human HUVEC with PBMC; actives raise or lower the signal
Summary of the method: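 Human umbilical vein endothelial cells co-cultured with peripheral blood mononuclear cells under LPS stimulation; E-selectin measured by ELISA 24 h after chemical dosing. Activity fitted bidirectionally against DMSO as negative control and baseline.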

[6] = read-out: Interleukin-8 (IL8), CXCL8 (gene 3576); assay: BSK_LPS_IL8: BioMAP Diversity Plus: LPS Assay for Interleukin-8 (IL8) Biomarker Activity (AID 2283078); settings: primary human HUVEC with PBMC; actives raise or lower the signal
Summary of the method: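 Human umbilical vein endothelial cells co-cultured with PBMC were stimulated with LPS; IL-8 levels were measured by ELISA 24 h after chemical dosing. Activity was fitted bidirectionally against DMSO as negative control and baseline.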

[7] = BSK_LPS_SRB: Viability Assessment in the BioMAP Diversity Plus: LPS Assay (AID 2283079); settings: primary human HUVEC with PBMC;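 also: total protein by sulforhodamine B absorbance as a cytotoxicity measure; measured one day after compound addition; fitted in both directions against DMSO so loss or gain of signal counts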
Summary of the method: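 Human umbilical vein endothelial cells co-cultured with PBMC (LPS system) were dosed for 24 h. Total protein was stained with 0.1% sulforhodamine B after 10% TCA fixation, read at 560 nm, and fitted bidirectionally against DMSO baseline.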

[8] = read-out: Interleukin-1 alpha (IL1a), IL1A (gene 3552); assay: BSK_LPS_IL1a: BioMAP Diversity Plus: LPS Assay for Interleukin-1 alpha (IL1a) Biomarker Activity (AID 2283080); settings: primary human HUVEC with PBMC; actives raise or lower the signal
Summary of the method: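 Human umbilical vein endothelial cells co-cultured with peripheral blood mononuclear cells were LPS-stimulated and exposed to test chemicals for 24 h. IL-1 alpha was quantified by ELISA, with bidirectional curve fitting against DMSO as the negative control and baseline.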

[9] = read-out: Monocyte Chemoattractant Protein-1 (MCP1), CCL2 (gene 6347); assay: BSK_LPS_MCP1: BioMAP Diversity Plus: LPS Assay for Monocyte Chemoattractant Protein-1 (MCP1) Biomarker Activity (AID 2283081); settings: primary human HUVEC with PBMC; actives raise or lower the signal
Summary of the method: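 HUVEC plus PBMC co-culture (human primary cells, LPS system) exposed to test chemical for 24 h; MCP-1 measured by ELISA. Bidirectional curve fitting against DMSO baseline; parallel SRB total-protein staining flags overt cytotoxicity.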

[10] = BSK_LPS_PGE2: BioMAP Diversity Plus: LPS Assay for Prostaglandin E2 (PGE2) Biomarker Activity (AID 2283082); settings: primary human HUVEC with PBMC; actives raise or lower the signal
Summary of the method: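 LPS-activated HUVEC/PBMC co-culture; cmpd dosed, 24 h; PGE2 by ELISA; bidirectional fit vs DMSO; SRB (0.1%, TCA-fixed, 560 nm) in parallel plates for overt cytotox.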

[11] = read-out: Macrophage colony-stimulating factor (MCSF), CSF1 (gene 1435); assay: BSK_LPS_MCSF: BioMAP Diversity Plus: LPS Assay for Macrophage colony-stimulating factor (MCSF) Biomarker Activity (AID 2283083); settings: primary human HUVEC with PBMC; actives raise or lower the signal
Summary of the method: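 Human umbilical vein endothelial cells co-cultured with peripheral blood mononuclear cells were exposed to compound for 24 h. M-CSF levels were measured by ELISA, and bidirectional curve fitting used DMSO as the negative control and baseline.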

[12] = read-out: Tissue Factor, F3 (gene 2152); assay: BSK_LPS_TissueFactor: BioMAP Diversity Plus: LPS Assay for Tissue Factor Biomarker Activity (AID 2283084); settings: primary human HUVEC with PBMC; actives raise or lower the signal
Summary of the method: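 Human umbilical vein endothelial cells co-cultured with peripheral blood mononuclear cells were dosed and stimulated with LPS. Cell-surface CD142 was quantified by ELISA at 24 h. Activity was fitted bidirectionally against DMSO baseline.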

[13] = read-out: Tumor necrosis factor (Homo sapiens) (UniProt P01375); assay: BSK_LPS_TNFa: BioMAP Diversity Plus: LPS Assay for Tumour Necrosis Factor alpha (TNFa) Biomarker Activity (AID 2283085); settings: primary human HUVEC with PBMC; actives raise or lower the signal
Summary of the method: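 Read-out is ELISA of TNFa in primary human endothelial cell–PBMC co-cultures at 24 h after compound. Activity in either direction was fitted against DMSO.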

[14] = read-out: Vascular cell adhesion molecule 1 (VCAM1), VCAM1 (gene 7412); assay: BSK_LPS_VCAM1: BioMAP Diversity Plus: LPS Assay for Vascular cell adhesion molecule 1 (VCAM1) Biomarker Activity (AID 2283086); settings: primary human HUVEC with PBMC; actives raise or lower the signal
Summary of the method: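 HUVEC + PBMC co-culture, LPS system; compound 24 h; VCAM-1 by ELISA; bidirectional fit vs DMSO control; parallel SRB (0.1%, TCA-fixed, 560 nm) for cytotoxicity.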

CD38, CD38 (gene 952) = assay: BSK_SAg_CD38: BioMAP Diversity Plus: SAg Assay for CD38 Biomarker Activity (AID 2283087); settings: primary human HUVEC with PBMC; actives raise or lower the signal
Summary of the method: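 Human HUVEC plus PBMC co-culture stimulated with superantigen; CD38 measured by ELISA 24 h after chemical dosing. Fluorescence read-out, bidirectional fit against DMSO; cytotoxicity tracked in parallel by SRB and Alamar Blue.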

CD40, CD40 (gene 958) [15] = assay: BSK_SAg_CD40: BioMAP Diversity Plus: SAg Assay for CD40 Biomarker Activity (AID 2283088); settings: primary human HUVEC with PBMC; actives raise or lower the signal
Summary of the method: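 Human umbilical vein endothelial cells co-cultured with PBMC; CD40 levels measured by ELISA with fluorescence read-out 24 h after chemical dosing. Gain or loss of signal fitted bidirectionally against DMSO baseline.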

CD69, CD69 (gene 969) = assay: BSK_SAg_CD69: BioMAP Diversity Plus: SAg Assay for CD69 Biomarker Activity (AID 2283089); settings: primary human HUVEC with PBMC; actives raise or lower the signal
Summary of the method: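 Endothelial/PBMC co-culture; chemical added; 24 h incubation; CD69 ELISA with fluorescence detection; bidirectional fit vs DMSO.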

[16] = read-out: Monocyte Chemoattractant Protein-1 (MCP1), CCL2 (gene 6347); assay: BSK_SAg_MCP1: BioMAP Diversity Plus: SAg Assay for Monocyte Chemoattractant Protein-1 (MCP1) Biomarker Activity (AID 2283090); settings: primary human HUVEC with PBMC; actives raise or lower the signal
Summary of the method: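 MCP-1 levels in the endothelial–PBMC SAg co-culture were quantified by ELISA at 24 h post-dosing; both increases and decreases versus DMSO scored. Cytotoxicity monitored by SRB total protein in parallel cultures.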

[17] = read-out: E-selectin (Homo sapiens) (UniProt P16581); assay: BSK_SAg_Eselectin: BioMAP Diversity Plus: SAg Assay for Eselectin Biomarker Activity (AID 2283091); settings: primary human HUVEC with PBMC; actives raise or lower the signal
Summary of the method: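 HUVEC co-cultured with PBMC, compound dosed then read at 24 h; E-selectin measured by ELISA. Activity fitted bidirectionally against DMSO as negative control and baseline.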

CD40, CD40 (gene 958) [18] = assay: BSK_LPS_CD40: BioMAP Diversity Plus: LPS Assay for CD40 Biomarker Activity (AID 2283076); settings: primary human HUVEC with PBMC; actives raise or lower the signal
Summary of the method: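 Primary human umbilical vein endothelial cells co-cultured with peripheral blood mononuclear cells, LPS-stimulated, were dosed with chemical and read 24 h later. CD40 levels were measured by ELISA and fitted bidirectionally against DMSO as negative control and baseline.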

Measured: outcome

Tumor necrosis factor (Homo sapiens), sequence (P01375 whole entry, looked up): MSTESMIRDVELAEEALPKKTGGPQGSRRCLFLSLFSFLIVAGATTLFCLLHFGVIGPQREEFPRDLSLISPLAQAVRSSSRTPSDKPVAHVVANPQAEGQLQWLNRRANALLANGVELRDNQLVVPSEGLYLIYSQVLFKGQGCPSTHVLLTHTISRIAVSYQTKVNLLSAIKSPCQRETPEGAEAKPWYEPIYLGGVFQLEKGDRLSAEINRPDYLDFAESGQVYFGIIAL
E-selectin (Homo sapiens), sequence (P16581 whole entry, looked up): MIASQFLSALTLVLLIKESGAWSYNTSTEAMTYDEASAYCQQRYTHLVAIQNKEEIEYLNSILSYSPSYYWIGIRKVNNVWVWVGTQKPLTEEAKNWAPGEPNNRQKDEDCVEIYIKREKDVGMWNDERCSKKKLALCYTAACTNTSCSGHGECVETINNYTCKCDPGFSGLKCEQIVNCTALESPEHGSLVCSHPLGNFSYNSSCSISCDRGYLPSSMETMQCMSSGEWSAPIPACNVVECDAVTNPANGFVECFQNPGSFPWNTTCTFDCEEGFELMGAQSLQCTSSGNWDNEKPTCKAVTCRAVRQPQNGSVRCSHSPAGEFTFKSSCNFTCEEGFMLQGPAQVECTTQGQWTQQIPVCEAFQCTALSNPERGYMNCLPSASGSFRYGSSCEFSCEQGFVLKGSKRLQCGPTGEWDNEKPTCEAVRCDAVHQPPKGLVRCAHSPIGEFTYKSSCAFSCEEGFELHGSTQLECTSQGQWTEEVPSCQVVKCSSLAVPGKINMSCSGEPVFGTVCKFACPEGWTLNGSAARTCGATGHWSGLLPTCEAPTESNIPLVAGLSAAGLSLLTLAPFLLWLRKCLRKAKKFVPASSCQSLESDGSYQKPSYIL

COc1cccc([C@H](O)C2CCN(CCc3ccc(F)cc3)CC2)c1OC
not listed: CD40, CD40 (gene 958) [18]
inactive: all other assays above

CC1(C)NC(=O)N(c2ccc([N+](=O)[O-])c(C(F)(F)F)c2)C1=O
not listed: CD38, CD38 (gene 952) | CD40, CD40 (gene 958) [18]
inactive: all other assays above

CC(O)CC(C)(C)O (stereo unspecified)
not listed: CD38, CD38 (gene 952)
inactive: all other assays above
